Experimental findings from PubChem BioAssay are described below.

Values without a mark were called inactive. How the calls were made is not given here.

Chain of Pantothenate synthetase (Mycobacterium tuberculosis (strain ATCC 25618 / H37Rv)) (P9WIL5 whole entry, looked up): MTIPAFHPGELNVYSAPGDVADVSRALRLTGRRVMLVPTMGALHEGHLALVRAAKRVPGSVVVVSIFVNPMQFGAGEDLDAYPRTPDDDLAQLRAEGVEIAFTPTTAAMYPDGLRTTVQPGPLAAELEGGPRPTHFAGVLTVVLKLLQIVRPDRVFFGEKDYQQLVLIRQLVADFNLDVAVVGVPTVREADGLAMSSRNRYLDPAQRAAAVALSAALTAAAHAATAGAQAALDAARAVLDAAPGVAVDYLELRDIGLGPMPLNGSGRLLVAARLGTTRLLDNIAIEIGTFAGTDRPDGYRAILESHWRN

The assay addresses Pantothenate synthetase (Mycobacterium tuberculosis (strain ATCC 25618 / H37Rv)) (UniProt P9WIL5). Nature of the assay: Recombinant Mtb pantothenate synthetase (PanC) inhibitors, coupled enzyme, confirmatory (AID 375).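 Further: 0% = full reaction with vehicle and 100% = no enzyme background.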 The conditions noted are these: coupled enzyme assay; at 10 µM, stronger effect = higher value.
By inhibition is commonly meant how much of the control response was suppressed. For the compound `Cc1cccc2cc(CN(Cc3nnnn3Cc3ccco3)C3CCCC3)c3nnnn3c12`, the inhibition was 3%.
The value for `O=C1CC(C(=O)Nc2ccccc2)C2(CCCC2)O1` (stereo not drawn) was 2%; that for `CCCCCC1NC(=O)NC1CCCCCC(=O)O` (stereo not drawn) was 0%; that for `O=C(NCc1cccnc1)C1CCCN(S(=O)(=O)c2ccc(Cl)cc2)C1` (stereo not drawn) was 2%.
To `O=C1OC(c2ccc(O)cc2)(c2ccc(O)cc2)c2ccccc21` belongs 4%.
For `O=C(O)CSc1ccc2ccccc2n1`, the inhibition was 5%.
`Cc1csc(NC(=O)CSc2nsc(SCC(=O)Nc3nc(C)cs3)c2C#N)n1`: the inhibition was 2%.
Regarding `CCOc1ccc(N2CC(C(=O)Nc3cccc(C)c3C)CC2=O)cc1` (stereo not drawn), the inhibition is 0%.
To `COc1cc(C(=O)NCCc2ccc3c(c2)OCCO3)ccc1OCC(=O)N1CCOCC1` belongs 2%; to `CNC(=O)Oc1ccc2c(c1)[C@]1(C)CCN(C)[C@@H]1N2C`, 4%.
Regarding `O=C(c1cnccn1)N(c1ccccc1)C1(C(=O)NC2CCCC2)CCCCC1`, the inhibition is 0%.
The value for `COc1ccccc1CC(=O)Nc1ccc(OC)c(OC)c1` was 3%; that for `COc1ccc(C(=O)CN2C3=NCCCN3c3ccccc32)cc1OC` was 0%; that for `Cc1ccc(-c2nc(CS(=O)CC(=O)NCCN(CC(C)C)CC(C)C)c(C)o2)cc1` (stereo not drawn) was 4%.
To `O=C(c1ccc(S(=O)(=O)N2CCOCC2)cc1)N1CCc2ccccc2C1` belongs 0%.
The value for `Cn1c(-c2cc(Br)ccc2O)n[nH]c1=S` was 2%.
With `C=CCNS(=O)(=O)c1ccc2nsnc2c1`, the inhibition is 0%.
To `CCCn1c(SCC(=O)NC(C)(C)C)nnc1C(C)C` belongs 3%.
